Experimental data from PubChem BioAssay (EPA / NIEHS).
The source holds several records for some structures; these can differ, active in one and inactive in another. Active and inactive are the calls of the source. Rule for the calls: active = hit-call score of the fitted dose curve at least 0.9, where 1 is the maximum; inactive = score below 0.9.

Columns and labels:
[1] = read-out: TIMP metallopeptidase inhibitor 2 (TIMP2), TIMP2 (gene 7077); experiment: BSK_KF3CT_TIMP2: BioMAP Diversity Plus: KF3CT Assay for TIMP metallopeptidase inhibitor 2 (TIMP2) Biomarker Activity (AID 2283071); details: primary human keratinocytes with fibroblasts; actives raise or lower the signal
How it was run: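 Keratinocyte–fibroblast co-culture, 24 h exposure; TIMP-2 ELISA, DMSO-normalised bidirectional fit. Parallel SRB (0.1%, TCA-fixed, 560 nm) total-protein staining gauges cytotoxicity.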

[2] = read-out: Transforming growth factor beta 1 (TGFb1), TGFB1 (gene 7040); experiment: BSK_KF3CT_TGFb1: BioMAP Diversity Plus: KF3CT Assay for Transforming growth factor beta 1 (TGFb1) Biomarker Activity (AID 2283072); details: primary human keratinocytes with fibroblasts; actives raise or lower the signal
How it was run: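 Signal changes in either direction, relative to DMSO, define activity here. TGF-b1 is read by ELISA from a human keratinocyte-fibroblast co-culture 24 h post-dose.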

[3] = read-out: C-C motif chemokine 2 (Homo sapiens) (UniProt P13500); experiment: BSK_KF3CT_MCP1: BioMAP Diversity Plus: KF3CT Assay for Monocyte Chemoattractant Protein 1 (MCP1/CCL2) Biomarker Activity (AID 2283073); details: primary human keratinocytes with fibroblasts; actives raise or lower the signal
How it was run: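 Human keratinocyte plus foreskin fibroblast primary co-culture exposed to chemical for 24 h. MCP-1 levels measured by ELISA. Bidirectional curve fitting relative to DMSO negative control as baseline.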

[4] = read-out: Matrix Metallopeptidase 9 (MMP9), MMP9 (gene 4318); experiment: BSK_KF3CT_MMP9: BioMAP Diversity Plus: KF3CT Assay for Matrix Metallopeptidase 9 (MMP9) Biomarker Activity (AID 2283074); details: primary human keratinocytes with fibroblasts; actives raise or lower the signal;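 for AC50: MMP9 protein level quantified by ELISA in the co-culture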
How it was run: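 Keratinocyte plus foreskin fibroblast human primary skin co-culture was dosed with chemical and MMP-9 was quantified by ELISA 24 h later. Bidirectional curve fitting used DMSO as negative control and activity baseline.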

[5] = read-out: urokinase plasminogen activator (uPA), PLAU (gene 5328); experiment: BSK_KF3CT_uPA: BioMAP Diversity Plus: KF3CT Assay for urokinase plasminogen activator (uPA) Biomarker Activity (AID 2283075); details: primary human keratinocytes with fibroblasts; actives raise or lower the signal
How it was run: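 Human keratinocyte plus foreskin fibroblast primary co-culture exposed to chemical for 24 h. uPA levels were quantified by ELISA, and activity was fitted bidirectionally against a DMSO negative-control baseline.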

[6] = read-out: CD40, CD40 (gene 958); experiment: BSK_LPS_CD40: BioMAP Diversity Plus: LPS Assay for CD40 Biomarker Activity (AID 2283076); details: primary human HUVEC with PBMC; actives raise or lower the signal
How it was run: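 Primary human umbilical vein endothelial cells co-cultured with peripheral blood mononuclear cells, LPS-stimulated, were dosed with chemical and read 24 h later. CD40 levels were measured by ELISA and fitted bidirectionally against DMSO as negative control and baseline.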

[7] = read-out: E-selectin (Homo sapiens) (UniProt P16581); experiment: BSK_LPS_Eselectin: BioMAP Diversity Plus: LPS Assay for Eselectin Biomarker Activity (AID 2283077); details: primary human HUVEC with PBMC; actives raise or lower the signal
How it was run: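 Human umbilical vein endothelial cells co-cultured with peripheral blood mononuclear cells under LPS stimulation; E-selectin measured by ELISA 24 h after chemical dosing. Activity fitted bidirectionally against DMSO as negative control and baseline.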

[8] = read-out: Interleukin-8 (IL8), CXCL8 (gene 3576); experiment: BSK_LPS_IL8: BioMAP Diversity Plus: LPS Assay for Interleukin-8 (IL8) Biomarker Activity (AID 2283078); details: primary human HUVEC with PBMC; actives raise or lower the signal
How it was run: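 Human umbilical vein endothelial cells co-cultured with PBMC were stimulated with LPS; IL-8 levels were measured by ELISA 24 h after chemical dosing. Activity was fitted bidirectionally against DMSO as negative control and baseline.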

[9] = BSK_LPS_SRB: Viability Assessment in the BioMAP Diversity Plus: LPS Assay (AID 2283079); details: primary human HUVEC with PBMC;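 note: total protein by sulforhodamine B absorbance as a cytotoxicity measure; measured one day after compound addition; fitted in both directions against DMSO so loss or gain of signal counts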
How it was run: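 Human umbilical vein endothelial cells co-cultured with PBMC (LPS system) were dosed for 24 h. Total protein was stained with 0.1% sulforhodamine B after 10% TCA fixation, read at 560 nm, and fitted bidirectionally against DMSO baseline.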

[10] = read-out: Interleukin-1 alpha (IL1a), IL1A (gene 3552); experiment: BSK_LPS_IL1a: BioMAP Diversity Plus: LPS Assay for Interleukin-1 alpha (IL1a) Biomarker Activity (AID 2283080); details: primary human HUVEC with PBMC; actives raise or lower the signal
How it was run: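 Human umbilical vein endothelial cells co-cultured with peripheral blood mononuclear cells were LPS-stimulated and exposed to test chemicals for 24 h. IL-1 alpha was quantified by ELISA, with bidirectional curve fitting against DMSO as the negative control and baseline.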

Measured: AC50

E-selectin (Homo sapiens), sequence (P16581 whole entry, looked up): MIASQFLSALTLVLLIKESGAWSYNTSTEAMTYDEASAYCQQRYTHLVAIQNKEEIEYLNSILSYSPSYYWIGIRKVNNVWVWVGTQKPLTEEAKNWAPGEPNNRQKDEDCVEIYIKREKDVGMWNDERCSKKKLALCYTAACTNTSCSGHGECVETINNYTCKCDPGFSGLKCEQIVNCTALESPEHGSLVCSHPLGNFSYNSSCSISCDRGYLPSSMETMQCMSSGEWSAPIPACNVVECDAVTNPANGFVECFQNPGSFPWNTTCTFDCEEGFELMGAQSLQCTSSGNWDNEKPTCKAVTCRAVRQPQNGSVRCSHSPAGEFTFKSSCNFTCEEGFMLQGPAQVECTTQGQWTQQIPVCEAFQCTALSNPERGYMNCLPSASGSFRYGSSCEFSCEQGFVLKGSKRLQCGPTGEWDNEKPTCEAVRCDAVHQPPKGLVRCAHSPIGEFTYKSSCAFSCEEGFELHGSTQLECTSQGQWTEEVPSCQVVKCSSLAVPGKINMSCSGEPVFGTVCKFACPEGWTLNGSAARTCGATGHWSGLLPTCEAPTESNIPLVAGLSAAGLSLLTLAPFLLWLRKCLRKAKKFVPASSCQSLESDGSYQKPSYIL

C=C(C)C(=O)O[C@H]1C[C@@H]2CC[C@@]1(C)C2(C)C
inactive: [2]
active: [1] 10.2 µM | [3] 12.8 µM | [4] 20 µM | [5] 13.8 µM | [6] 27.8 µM | [7] 29.6 µM | [8] 31.2 µM | [9] 30.4 µM

O=[N+]([O-])c1cc(C(F)(F)F)ccc1Cl
not listed: [10]
inactive: all other assays above

CCCCCCCCC=O
not listed: [10]
inactive: all other assays above

O=C(O)c1ccc([N+](=O)[O-])cc1
not listed: [10]
inactive: all other assays above

C#C[C@]1(O)CC[C@H]2[C@@H]3CCC4=Cc5oncc5C[C@]4(C)[C@H]3CC[C@@]21C
active: [1] 3.28 µM | [4] 3.97 µM | [9] 6.65 µM
not listed: [10]
inactive: all other assays above

CCc1c(C)cc(N)c(CC)c1N
not listed: [10]
inactive: all other assays above

CCCCC(CC)COC(=O)/C=C\C(=O)OCC(CC)CCCC (configuration not stated)
not listed: [10]
inactive: all other assays above

CCCCC/C=C/C=C/C=O
active: [1] 24.3 µM | [2] 9.27 µM | [3] 32.5 µM | [4] 26.8 µM | [5] 31.4 µM | [6] 20 µM | [7] 34.1 µM | [8] 32.6 µM | [9] 29.7 µM

O=C=NC1CCC(CC2CCC(N=C=O)CC2)CC1 (configuration not stated)
active: [5] 0.016 µM
not listed: [10]
inactive: all other assays above

CCCCC(CC)COCCC#N (configuration not stated)
not listed: [10]
inactive: all other assays above

O=C1CCCCCCCCCCCCCCO1
active: [1] 20 µM | [2] 20 µM | [3] 12.5 µM
not listed: [10]
inactive: all other assays above

CN(CCOc1ccc(CC2SC(=O)NC2=O)cc1)c1ccccn1 (configuration not stated)
active: [2] 0.016 µM | [4] 3.97 µM | [5] 0.016 µM | [6] 13 µM
not listed: [10]
inactive: all other assays above

CCCCCCCCCCCCCCCCCC(=O)OCC(CC)CCCC (configuration not stated)
not listed: [10]
inactive: all other assays above

CCn1c2ccccc2c2cc(N)ccc21
active: [1] 1.49 µM | [6] 5.63 µM
not listed: [10]
inactive: all other assays above

CC1CCC(C(C)CS)CC1S (configuration not stated)
active: [1] 5.83 µM | [2] 7.37 µM | [3] 20 µM | [4] 24 µM | [5] 33.7 µM | [6] 20 µM | [7] 34.6 µM | [9] 29.4 µM
inactive: [8]

O=C(O)C[C@H](O)C[C@H](O)/C=C/c1c(C2CC2)nc2ccccc2c1-c1ccc(F)cc1
active: [7] 0.0822 µM | [8] 0.992 µM | [9] 0.256 µM
not listed: [10]
inactive: all other assays above

CC(=O)O[C@]1(C(C)=O)CC[C@H]2[C@@H]3C[C@H](C)C4=CC(=O)CC[C@]4(C)[C@H]3CC[C@@]21C
not listed: [10]
inactive: all other assays above

Cc1ccc(O)c(C(C)(C)C)c1
active: [1] 24.9 µM | [2] 20 µM | [3] 36.6 µM | [4] 30.9 µM | [5] 36.6 µM | [6] 30.4 µM | [7] 30.4 µM | [8] 29.6 µM | [9] 31 µM

CNC[C@H](O)c1cccc(O)c1
active: [3] 0.0741 µM
not listed: [10]
inactive: all other assays above

O=P(c1ccccc1)(c1ccccc1)c1ccccc1
not listed: [10]
inactive: all other assays above

Nc1cc([N+](=O)[O-])ccc1Cl
not listed: [10]
inactive: all other assays above

CC(=O)Nc1ccccc1O
not listed: [10]
inactive: all other assays above

Cc1ccc2n[nH]nc2c1
not listed: [10]
inactive: all other assays above

Cc1ccc(Nc2ccc(O)c3c2C(=O)c2ccccc2C3=O)cc1
not listed: [10]
inactive: all other assays above

O=C(O)c1cn(C2CC2)c2cc(N3CCNCC3)c(F)cc2c1=O
not listed: [10]
inactive: all other assays above

NCCNCCN
not listed: [2] | [10]
inactive: all other assays above

OC1OC[C@@H](O)[C@H](O)[C@H]1O (some centres not stated)
not listed: [2] | [10]
inactive: all other assays above

Nc1cc([N+](=O)[O-])ccc1O
not listed: [2] | [10]
inactive: all other assays above

CC(=O)/C=C/C1=C(C)CCCC1(C)C
not listed: [10]
inactive: all other assays above

C[C@H]1C[C@@H]2[C@H]([C@@H](O)C[C@@]3(C)[C@H]2CC[C@]3(O)C(=O)CO)[C@@]2(C)C=CC(=O)C=C12
not listed: [2] | [10]
inactive: all other assays above

Cc1cc(C2(c3cc(C)c(O)cc3C)OS(=O)(=O)c3ccccc32)c(C)cc1O
not listed: [2]
inactive: all other assays above

O=C1OC2(c3cc(Br)c(O)c(Br)c3Oc3c2cc(Br)c(O)c3Br)c2c(Cl)c(Cl)c(Cl)c(Cl)c21
active: [1] 1.6 µM | [2] 0.979 µM | [4] 3.53 µM | [5] 3.89 µM | [6] 4.27 µM | [7] 5.71 µM | [8] 13.2 µM | [9] 3.6 µM

COc1cc(C=O)ccc1OC(=O)C(C)C
not listed: [2] | [10]
inactive: all other assays above

C=CCOC(=O)CCC1CCCCC1
not listed: [2] | [10]
inactive: all other assays above

CC(=O)[C@H]1CC[C@H]2[C@@H]3CC=C4C[C@@H](O)CC[C@]4(C)[C@H]3CC[C@]12C
not listed: [2]
inactive: all other assays above

N#Cc1ccc(CC(=NNC(=O)Nc2ccc(OC(F)(F)F)cc2)c2cccc(C(F)(F)F)c2)cc1
active: [1] 2.21 µM | [2] 0.463 µM
not listed: [10]
inactive: all other assays above

COC(=O)c1ccc(C)cc1
inactive: all assays above

BrC1CCC(Br)C(Br)CCC(Br)C(Br)CCC1Br (configuration not stated)
active: [1] 1.53 µM | [4] 4.72 µM | [5] 4.69 µM | [6] 4.57 µM | [9] 4.63 µM
inactive: [2] | [3] | [7] | [8]

CCC(=O)OCc1ccccc1
not listed: [2]
inactive: all other assays above

CC(C)(COC(=O)c1ccccc1)COC(=O)c1ccccc1
active: [6] 32 µM | [9] 31.3 µM
not listed: [10]
inactive: all other assays above

CC(C)c1ccc(C(C)C)cc1
active: [1] 31.8 µM | [7] 32.1 µM
inactive: all other assays above

c1ccc2c(c1)c1cccc3ccc4cccc2c4c31
active: [2] 0.0518 µM | [5] 0.0439 µM
not listed: [10]
inactive: all other assays above

c1ccc2sc(SN(C3CCCCC3)C3CCCCC3)nc2c1
active: [4] 0.888 µM
inactive: all other assays above

CCCCCCCCCC=O
inactive: all assays above

O=C(O)c1cn(-c2ccc(F)cc2)c2cc(N3CCNCC3)c(F)cc2c1=O
inactive: all assays above

CC(=O)OCCC(C)CC(C)(C)C (configuration not stated)
not listed: [2] | [10]
inactive: all other assays above

CC(C)Oc1ccccc1O
inactive: all assays above

CC[Si](OC(C)=O)(OC(C)=O)OC(C)=O
inactive: [1] | [3] | [4] | [5] | [6] | [7] | [8] | [9]
active: [6] 0.626 µM

C=C[Si](OCC)(OCC)OCC
inactive: all assays above

OC[C@H]1O[C@H](O[C@]2(CCl)O[C@H](CCl)[C@@H](O)[C@@H]2O)[C@H](O)[C@@H](O)[C@H]1Cl
not listed: [2] | [10]
inactive: all other assays above

CC1COc2ccccc2N1C(=O)C(Cl)Cl (configuration not stated)
inactive: [1] | [2] | [3] | [8]
active: [4] 13.7 µM | [5] 0.0271 µM | [6] 10.9 µM | [7] 20 µM | [9] 7.42 µM
